Pf growth 96h: inhibits malaria parasite growth, 96 h; P. falciparum luciferase reporter growth, 96 h; Potency, µM (doses to about 28.7 µM), for the others: at the top dose activity change, negative = inhibition, hits mostly inhibitors; hit rate 6.9% among 320,000; also: potency is read from the fitted curve at half-maximal effect; % is scaled to controls: 0 for no effect and ±100 for the full control effect
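Readout is luminescence from an integrated firefly luciferase in P. falciparum. Red cells, 2% hematocrit and 0.05% parasitemia final, were cultured with compound through two parasite generations (96 hours) at 37 C, 5% CO2.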
Pf growth 48h: P. falciparum growth inhibition at 48 hours (one generation) | Potency, µM (top dose mostly 28.7 µM), for inactives: at the highest dose activity change, negative = inhibition, actives largely listed as inhibitors | hit rate 5.9% among 310,000 | P. falciparum luciferase growth in erythrocytes, 48 h | AID 504832; also: potency is read from the fitted curve at half-maximal effect; % is scaled to controls: 0 for no effect and ±100 for the full control effect
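Read-out is firefly luciferase luminescence from an integrated reporter in P. falciparum, so falling signal marks reduced parasite growth. Infected erythrocytes were at 2% hematocrit and 0.1% parasitemia (final) in Albumax-supplemented RPMI 1640.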
LmPK inh: LmPK (Leishmania mexicana) enzyme inhibition | AID 1721 | Potency, µM (titrated, usually from 57.5 µM), for the others: at the highest dose activity change, negative = inhibition, actives largely listed as inhibitors | purified LmPK, Kinase-Glo ATP luminescence, 1 h | hit rate 0.37% among 290,000; also: potency is read from the fitted curve at half-maximal effect; % is scaled to controls: 0 for no effect and ±100 for the full control effect
Target sequence (Q27686 whole entry, looked up): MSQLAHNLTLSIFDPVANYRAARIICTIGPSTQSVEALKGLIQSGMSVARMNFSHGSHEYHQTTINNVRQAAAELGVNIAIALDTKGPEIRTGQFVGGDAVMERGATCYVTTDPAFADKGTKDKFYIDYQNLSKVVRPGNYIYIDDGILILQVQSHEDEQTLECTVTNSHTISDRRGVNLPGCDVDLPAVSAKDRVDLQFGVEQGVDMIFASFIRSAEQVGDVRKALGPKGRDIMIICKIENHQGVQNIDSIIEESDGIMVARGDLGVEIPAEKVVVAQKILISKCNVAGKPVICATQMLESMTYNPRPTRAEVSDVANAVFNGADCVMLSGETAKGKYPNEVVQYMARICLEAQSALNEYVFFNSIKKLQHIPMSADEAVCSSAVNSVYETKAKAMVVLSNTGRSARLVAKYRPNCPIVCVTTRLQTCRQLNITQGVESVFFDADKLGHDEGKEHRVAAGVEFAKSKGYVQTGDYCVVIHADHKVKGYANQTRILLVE
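qHTS format; LmPK 0.1 nM; substrates PEP 0.5 mM and ADP 0.1 mM. One-hour room-temperature incubation, then coupled luciferase luminescence; 0.5 nM enzyme wells mark activation.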
Shiga inhibitor: inhibitors of Shiga toxin in Vero cells; Vero cells, Shiga toxin protein synthesis inhibition reporter; inhibition, % at 38.7 µM; hit rate 9.2% among 290,000; AID 2315; in the data active = inhibition mostly above about 28%, no sharp cut-off; inactive = mostly below about 43%; also: 0% is about no effect
Cycloheximide cs: counter-screen for Shiga toxin inhibitors: cycloheximide protein synthesis inhibition; cell reporter, cycloheximide protein synthesis inhibition counterscreen; max response, %; hit rate 12% among 300,000; AID 2314; in the data active = max response mostly above about 13%, no sharp cut-off; inactive = mostly below about 14%; also: read at 38.3 µM for the half of the compounds with a filed dose; 0% is about no effect
Active calls of the source: *; u = inconclusive; x = not tested or not shown; [ ] = dose if it differs, or a comment. An excerpt weighted towards active compounds, which were near 22% of everything screened. Unless noted, calls follow the shape of the dose curve; as a rule, active = well fitted inhibition curve with a large enough effect; inconclusive = small, poorly fitted or top-dose-only effect, or another doubt; inactive = no such curve, though single readings can be large or run the other way.

SMILES | Pf growth 96h | Pf growth 48h | LmPK inh | Shiga inhibitor | Cycloheximide cs
O=C(Nc1ccccc1)N1CCC2(CC1)OCCO2 | u | 1% | -8% | 8 | 4
O=C(O)c1ccc(-c2sc(Nc3ccccc3)n[n+]2-c2ccccc2)cc1 | -23% | 43% | 2% | 26 | 20*
COC(=O)c1ccc(OCC(O)CN2CCc3cc(OC)c(OC)cc3C2c2ccccc2)cc1 (stereo not given) | 10µM* | u | -1% | -5 | -2
O=C(NCc1ccco1)c1cccc(F)c1 | u | 7% | 0% | -3 | 2
c1ccc(-c2onc(-c3ccco3)c2-c2ccc3c(c2)OCO3)cc1 | 13µM* | u | 0% | 25 | 6
Cc1cc(C)c(C)c(N=Nc2nc3ccccc3n2C)c1C | 15% | -80% | -7% | 92* | 63*
O=C(Nc1cccc(O)c1)c1cccc(NC(=O)c2cccs2)c1 | 34% | u | 3% | 57 | 15
N=c1n(CC(=O)c2ccc([N+](=O)[O-])cc2)c2ccccc2n1Cc1ccc(Cl)cc1 | u | u | 0% | 10 | -4
COc1nnc(-c2ccc(C)c(S(=O)(=O)NC(C)C)c2)c2ccccc12 | 2.6µM* | x | -1% | -10 | -8
CC(C)(C)OC(=O)NC(CCNC=C1C(=O)OC(C)(C)OC1=O)C(=O)O (stereo not given) | 8.3µM* | 23% | -5% | -13 | -1
COc1ccc(/C=C2\SC(=S)N(CC(=O)NC3C=CS(=O)(=O)C3)C2=O)cc1 (stereo not given) | 0% | 14% | -3% | -14 | 10
CCOC(=O)/C(N=Nc1c(C)n(C)n(-c2ccccc2)c1=O)=C(/O)c1ccccc1 | 10% | -17% | 3% | -2 | 3
O=C(CCS(=O)(=O)c1ccc(F)cc1)N1CCOCC1 | 8% | 49% | -1% | 46* | 14*
COc1ccccc1NC(=O)c1ccc(NC(=O)CN2CCN(C(=O)c3ccco3)CC2)cc1 | u | -24% | -1% | 15 | -2
COc1ccc(Cc2nnc(NC(=O)Nc3ccc(F)cc3)s2)cc1OC | 6% | 3%[0.00184 µM] | 3% | 4 | -1
COc1cc(OC)c2c(-c3ccccc3)cc(=O)oc2c1 | 0% | u | -4% | -21 | -1
O=C(c1ccc(S(=O)(=O)Nc2ccccc2)cc1)N1CCC1 | 3% | 18% | x | x | x
Cc1c(C(=O)N2CCC(N3CCSCC3)CC2)oc2c(F)cccc12 | u | -5% | 18% | 33 | 23*
Cc1ccc(C)c(C(=O)Nc2c(C(N)=O)oc3ccccc23)c1 | u | x | 9% | -10 | -8
Cc1ccc(-c2nnn(CC(=O)N(Cc3ccco3)C(C(=O)NC3CCCC3)c3cccs3)n2)o1 (stereo not given) | u | 13µM* | -1% | -1 | -2
CC(Oc1cccc(F)c1)c1ccnc2nc(/N=C/N(C)C)nn12 (stereo not given) | 4% | 7% | 1% | -4 | -6
O=C1OCC2=C1C(c1ccccc1)CC(=O)N2c1ccccc1 (stereo not given) | 0% | 19% | 2% | 17 | -3
Cc1cc(C)cc(OCC(=O)Nc2ccccc2N2CCCCC2)c1 | x | 3% | -1% | -16 | -3
CC12CC(NC(=O)N1c1cccc(C(=O)NCc3ccccc3)c1)c1ccccc1O2 (stereo not given) | -4% | u | 0% | -15 | -3
CC(C)c1ccc(-c2nnc(SCC(=O)NC3CC3)n2C)cc1 | 0% | 55% | -7% | 37* | 13*

High-throughput results from PubChem.
